We go through 27 compounds from PubChem BioAssay (EPA / NIEHS).

Assay [1] is described as follows: ATG_CRE_CIS: Attagene CIS-FACTORIAL HepG2 Assay for human cAMP Responsive Element (CRE) binding protein 3 (AID 2282926). To be noted: HepG2 CRE cis-reporter, Attagene multiplexed mRNA; actives raise or lower the signal. In short, it runs like this: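 Cells carrying cis-regulated reporter constructs respond through their own endogenous factors. After 24 h treatment, RNA is reverse-transcribed, amplified, labelled and sized by capillary electrophoresis; up- and down-regulation are both scored against vehicle.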

In assay [2] the target is CCAAT/enhancer-binding protein beta (Homo sapiens) (UniProt P17676). Description: ATG_C_EBP_CIS: Attagene CIS-FACTORIAL HepG2 Assay for human CCAAT/Enhancer Binding Protein (C/EBP) beta (AID 2282927). To be noted: HepG2 Attagene cis-factorial transcription factor reporter; actives raise or lower the signal. In short, it runs like this:
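Chemical-treated HepG2 cells (24 h) bearing cis-regulated reporter constructs were processed for total RNA, then reverse transcription, PCR amplification, fluorescent primer extension and fragment analysis; gain- and loss-of-signal were fitted against DMSO.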

The nature of assay [3]: ATG_CMV_CIS: Attagene CIS-FACTORIAL HepG2 Assay for human CMV (Internal Marker) (AID 2282928).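 Further: endpoint acts as a background internal control marker rather than a target.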 To be noted: HepG2 CMV promoter reporter, transcription factor profiling; actives raise or lower the signal. A digest of the protocol:
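Bidirectional fits against DMSO are applied to reporter mRNA, read by RT-PCR with capillary electrophoresis, from HepG2 cells exposed 24 h. The endpoint serves as an internal CMV background marker within the cis-factorial reporter panel.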

The nature of assay [4]: ATG_DR4_LXR_CIS: Attagene CIS-FACTORIAL HepG2 Assay for human Liver X Receptor (LXR), DR4 submotif (AID 2282929). To be noted: HepG2 Attagene DR4 cis-reporter, mRNA transcription; actives raise or lower the signal. A digest of the protocol:
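After transient transfection with multiplexed cis-promoter reporter units, HepG2 cells received test chemicals for 24 h. Reporter mRNA induction, detected by fluorescence after RT-PCR and capillary electrophoresis, was scored relative to DMSO.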

Assay [5] deals with Aryl hydrocarbon receptor (Homo sapiens) (UniProt P35869). Briefly: ATG_Ahr_CIS: Attagene CIS-FACTORIAL HepG2 Assay for human Aryl Hydrocarbon Receptor (Ahr) (AID 2282930). To be noted: HepG2 AhR cis-factorial reporter transcription; actives raise or lower the signal. A digest of the protocol:
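Following 24 h of chemical dosing, transfected HepG2 liver cells with cis-driven reporter units were lysed for RNA; reporter mRNA was quantified via RT-PCR and capillary electrophoresis, and responses fitted bidirectionally from DMSO.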

Assay [6] in a line: ATG_AP_1_CIS: Attagene CIS-FACTORIAL HepG2 Assay for human Activator Protein 1 (AP-1) (AID 2282931). To be noted: HepG2 Attagene cis-factorial AP-1 reporter mRNA; actives raise or lower the signal. A digest of the protocol:
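After 24 h incubation with test chemical, RNA from transfected HepG2 cells was reverse-transcribed, amplified, fluorescently labelled and digested before capillary electrophoresis. Reporters were driven by cis-regulatory promoters; activity fitted bidirectionally versus DMSO.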

A short description of assay [7]: ATG_AP_2_CIS: Attagene CIS-FACTORIAL HepG2 Assay for human Activator Protein 2 (AP-2) (AID 2282932). To be noted: HepG2 AP-2 cis-reporter, Attagene transcription factor profiling; actives raise or lower the signal. A digest of the protocol: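 Cells (HepG2) transfected with promoter-driven reporter constructs, treated 24 h. Total RNA reverse-transcribed, reporter cDNA PCR-amplified, FAM-labelled by primer extension, digested, resolved by capillary electrophoresis. Activity fitted both directions versus DMSO.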

The nature of assay [8]: ATG_BRE_CIS: Attagene CIS-FACTORIAL HepG2 Assay for human Bone Morphogenetic Protein (BMP) Response Element (BRE) (AID 2282933). The note with it: HepG2 BMP response element reporter, Attagene transcription factor profiling; actives raise or lower the signal. A digest of the protocol: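 Read-out: reporter mRNA induction quantified by RT-PCR and capillary electrophoresis after 24 h chemical exposure of transfected HepG2 cells. Endogenous factor activity on the BMP response element; gain or loss fitted against DMSO baseline.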

Assay [9] has as its target Transcription factor E2F1 (Homo sapiens) (UniProt Q01094). Description: ATG_E2F_CIS: Attagene CIS-FACTORIAL HepG2 Assay for human E2F Transcription Factor 1 (AID 2282935). To be noted: HepG2 Attagene cis-reporter, E2F reporter RNA transcripts; actives raise or lower the signal. A digest of the protocol: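 First, HepG2 cells were transfected with reporter transcription units. Next, they were dosed for 24 h. Then RNA was isolated, converted to cDNA, PCR-amplified, FAM-labeled, HpaI-digested and analyzed by capillary electrophoresis.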

Structures are written as SMILES. Active and inactive are the calls of the source. How the source made its calls: active means hit-call score of the fitted dose curve at least 0.9, where 1 is the maximum; inactive means score below 0.9.

Chain of Aryl hydrocarbon receptor (Homo sapiens) (P35869 whole entry, looked up): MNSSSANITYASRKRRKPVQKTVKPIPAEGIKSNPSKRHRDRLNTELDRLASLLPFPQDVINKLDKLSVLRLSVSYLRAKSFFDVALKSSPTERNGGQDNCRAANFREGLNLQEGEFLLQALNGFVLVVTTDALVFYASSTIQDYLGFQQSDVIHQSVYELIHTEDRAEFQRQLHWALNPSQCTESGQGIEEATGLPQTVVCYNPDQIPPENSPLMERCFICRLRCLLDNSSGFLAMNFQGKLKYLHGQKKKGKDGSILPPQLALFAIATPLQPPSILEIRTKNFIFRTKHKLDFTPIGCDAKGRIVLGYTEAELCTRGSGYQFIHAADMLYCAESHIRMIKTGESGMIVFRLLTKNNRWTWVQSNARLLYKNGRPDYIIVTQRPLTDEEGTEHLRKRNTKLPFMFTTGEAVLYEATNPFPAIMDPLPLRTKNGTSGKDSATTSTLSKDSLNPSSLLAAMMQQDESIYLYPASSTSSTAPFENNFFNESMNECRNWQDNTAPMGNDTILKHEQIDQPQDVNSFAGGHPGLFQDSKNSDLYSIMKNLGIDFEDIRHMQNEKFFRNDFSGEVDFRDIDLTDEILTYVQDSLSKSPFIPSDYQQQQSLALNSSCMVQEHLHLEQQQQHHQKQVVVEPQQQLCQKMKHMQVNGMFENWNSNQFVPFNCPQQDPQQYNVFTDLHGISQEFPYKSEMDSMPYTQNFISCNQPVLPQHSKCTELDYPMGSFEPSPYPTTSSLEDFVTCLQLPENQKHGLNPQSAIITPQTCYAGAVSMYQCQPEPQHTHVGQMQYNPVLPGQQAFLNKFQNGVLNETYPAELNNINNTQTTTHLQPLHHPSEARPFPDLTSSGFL
Chain of Transcription factor E2F1 (Homo sapiens) (Q01094 whole entry, looked up): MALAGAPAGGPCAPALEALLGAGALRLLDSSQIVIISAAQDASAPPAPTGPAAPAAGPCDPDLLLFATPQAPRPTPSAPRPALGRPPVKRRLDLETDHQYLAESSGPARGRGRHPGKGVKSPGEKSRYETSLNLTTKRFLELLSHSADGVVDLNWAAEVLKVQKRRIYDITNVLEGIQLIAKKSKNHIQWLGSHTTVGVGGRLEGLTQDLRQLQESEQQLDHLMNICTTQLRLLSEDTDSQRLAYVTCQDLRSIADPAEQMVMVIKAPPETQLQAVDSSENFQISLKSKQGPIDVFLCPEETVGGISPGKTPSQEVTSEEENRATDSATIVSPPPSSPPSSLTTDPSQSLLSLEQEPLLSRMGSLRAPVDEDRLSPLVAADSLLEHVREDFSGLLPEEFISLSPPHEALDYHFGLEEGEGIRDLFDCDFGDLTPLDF
Chain of CCAAT/enhancer-binding protein beta (Homo sapiens) (P17676 whole entry, looked up, the tested form may be a part): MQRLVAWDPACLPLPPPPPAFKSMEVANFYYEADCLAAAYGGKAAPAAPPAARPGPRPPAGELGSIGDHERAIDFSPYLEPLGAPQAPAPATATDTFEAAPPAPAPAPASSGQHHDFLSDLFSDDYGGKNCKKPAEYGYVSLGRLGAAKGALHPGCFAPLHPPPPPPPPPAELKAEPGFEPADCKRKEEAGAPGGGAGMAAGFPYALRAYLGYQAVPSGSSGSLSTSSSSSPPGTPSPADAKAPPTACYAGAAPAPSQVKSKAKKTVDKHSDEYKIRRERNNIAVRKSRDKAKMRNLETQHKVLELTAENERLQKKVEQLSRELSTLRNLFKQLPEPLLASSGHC

Consider `O=C(O)C[C@H](O)C[C@H](O)/C=C/c1c(C2CC2)nc2ccccc2c1-c1ccc(F)cc1`, for which the call in assay [1], in assay [2], in assay [3], in assay [4], in assay [5] and in assay [6] was inactive. The compound was classed as inactive in [7], in assay [8] and in [9].
Regarding `CC(C)=CCC[C@H](C)CC=O`, the call in assay [1], in [2], in [3], in [4], in [5] and in assay [6] was inactive. Besides, the call in assay [7], in assay [8] and in assay [9] was inactive.
As for `Nc1cc(N)cc(C(=O)O)c1`, the compound was classed as inactive in assay [1], in assay [2], in [3], in assay [4], in assay [5] and in assay [6]. Moreover, the compound was called inactive in [7], in [8] and in assay [9].
With `CC(C)c1ccc(C(C)C)cc1`, the call in [1], in assay [2], in [4], in assay [5], in [6] and in assay [7] was inactive. Further, the compound was called inactive in [8] and in assay [9]. In addition, in [3], the half-maximal activity concentration (AC50) (usually the concentration giving half of the maximal activity seen) is 156 µM (active).
For `CCCC/C=C\CCCCCCCCCC=O`, the call in assay [1], in [2], in [3], in assay [4], in assay [5] and in assay [6] was inactive. Moreover, the call in assay [7], in assay [8] and in assay [9] was inactive.
`O=C1OC2(c3cc(Br)c(O)c(Br)c3Oc3c2cc(Br)c(O)c3Br)c2c(Cl)c(Cl)c(Cl)c(Cl)c21`: the compound was called inactive in assay [1], in assay [2], in [3], in [4], in assay [6] and in assay [7]. The result in assay [8] and in assay [9] was inactive. Besides, the concentration at half-maximal activity (AC50) in [5] is 15.1 µM (active).
As for `N#Cc1ccccc1`, the outcome in [1], in assay [2], in [3], in [4], in assay [5] and in assay [6] was inactive. In addition, the compound was classed as inactive in assay [7], in assay [8] and in assay [9].
With `Cc1cc(C2(c3cc(C)c(O)cc3C)OS(=O)(=O)c3ccccc32)c(C)cc1O`, the call in [1], in assay [2], in [3], in assay [4], in assay [6] and in assay [7] was inactive. For the same compound, the result in assay [8] and in [9] was inactive. In addition, the AC50 in [5] was 44.5 µM (active).
On to `O=C(O)c1cn(-c2ccc(F)cc2)c2cc(N3CCNCC3)c(F)cc2c1=O`, for which the compound was classed as inactive in assay [1], in assay [2], in assay [3], in assay [4], in assay [5] and in assay [6]. The call in [7], in [8] and in assay [9] was inactive.
Regarding `CCc1c(C)cc(N)c(CC)c1N`, the call in [1], in assay [2], in [3], in [4], in assay [6] and in [7] was inactive. The call in assay [8] and in assay [9] was inactive. Also, the half-maximal activity concentration (AC50) in [5] is 79.3 µM (active).
Turning to `OC[C@H]1O[C@H](O[C@]2(CCl)O[C@H](CCl)[C@@H](O)[C@@H]2O)[C@H](O)[C@@H](O)[C@H]1Cl`, the compound was classed as inactive in [1], in assay [2], in assay [3], in [4], in assay [5] and in assay [6]. Besides, the compound was classed as inactive in assay [7], in assay [8] and in [9].
As for `O=[N+]([O-])c1ccc(Nc2ccc(Nc3ccccc3)c(S(=O)(=O)O)c2)c([N+](=O)[O-])c1`, the outcome in assay [1], in assay [2], in assay [3], in assay [7], in [8] and in assay [9] was inactive. Also, the half-maximal activity concentration (AC50) in assay [4] is 100 µM (active); in assay [5], 31.9 µM (active); in [6], 147 µM (active).
On to `CCCC(=O)c1cc(O)c(O)cc1O`, for which the compound was classed as inactive in [1], in assay [2], in [3], in assay [4], in [5] and in [6]. For the same compound, the result in assay [7], in assay [8] and in assay [9] was inactive.
For `Clc1cccc(Cl)n1`, the result in assay [1], in [2], in [3], in assay [4], in assay [5] and in assay [6] was inactive. Moreover, the compound was called inactive in [7], in [8] and in assay [9].
Regarding `CCCc1ccccc1O`, the result in [1], in assay [2], in assay [3], in assay [4], in assay [6] and in [7] was inactive. Further, the result in assay [8] and in assay [9] was inactive. Besides, the half-maximal activity concentration (AC50) in [5] is 23.9 µM (active).
Turning to `C=CC(C)(O)CCC=C(C)CCC=C(C)C` (stereo not drawn), the AC50 is 126 µM (active) in assay [1]; 137 µM (active) in assay [2]; 183 µM (active) in assay [3]; 51 µM (active) in assay [5]; 154 µM (active) in [6]; 161 µM (active) in [7]. The compound was called inactive in assay [4], in assay [8] and in assay [9].
With `CC(=O)C(C)=O`, the compound was called inactive in assay [1], in assay [2], in [4], in [5], in [6] and in [7]. Moreover, the compound was called inactive in assay [8] and in [9]. For the same compound, the AC50 in [3] was 40.6 µM (active).
For the compound `CO[Si](CCCn1c(=O)n(CCC[Si](OC)(OC)OC)c(=O)n(CCC[Si](OC)(OC)OC)c1=O)(OC)OC`, the call in assay [1], in assay [2], in assay [3], in assay [4], in [5] and in assay [6] was inactive. For the same compound, the outcome in assay [7], in [8] and in assay [9] was inactive.
In the case of `CC(C)OP(=O)(CP(=O)(OC(C)C)OC(C)C)OC(C)C`, the outcome in assay [1], in assay [2], in [3], in [4], in [5] and in assay [6] was inactive. Also, the result in assay [7], in assay [8] and in assay [9] was inactive.
In the case of `CCCCN`, the outcome in assay [1], in assay [2], in assay [3], in [4], in [5] and in [6] was inactive. In addition, the compound was called inactive in assay [7], in assay [8] and in assay [9].
In the case of `CC(C=O)Cc1ccc(C(C)C)cc1` (stereo not drawn), the compound was called inactive in assay [1], in assay [2], in assay [3], in assay [4], in [5] and in assay [6]. The compound was classed as inactive in assay [7], in [8] and in assay [9].
Take `c1ccc2sc(SN(C3CCCCC3)C3CCCCC3)nc2c1`: the compound was called inactive in [1], in assay [2], in assay [4], in assay [7], in assay [8] and in [9]. The AC50 in [3] was 8.13 µM (active); in assay [5], 49.1 µM (active); in assay [6], 11.9 µM (active).
For the compound `OC1C(O)C(O)C(O)C(O)C1O` (stereo not drawn), the compound was classed as inactive in assay [1], in [2], in assay [3], in assay [4], in [6] and in assay [7]. Besides, the compound was called inactive in assay [8] and in assay [9]. Further, the concentration at half-maximal activity (AC50) in assay [5] is 70.3 µM (active).
As to `Clc1sc(Cl)c(Cl)c1Cl`, the call in [1], in [2], in assay [3], in assay [4], in [5] and in assay [6] was inactive. The outcome in assay [7], in assay [8] and in assay [9] was inactive.
`CC(=O)C=CC1=C(C)CCCC1(C)C`: the outcome in [1], in assay [2], in [3], in [5], in assay [6] and in [7] was inactive. For the same compound, the compound was classed as inactive in [8] and in [9]. Also, in assay [4], the concentration at half-maximal activity (AC50) was 3.8 µM (active).
As to `C=C(C)C(=O)Nc1ccc(Cl)c(Cl)c1`, the compound was classed as inactive in assay [1], in assay [2], in [3], in [4], in [6] and in [7]. The result in [9] was inactive. In addition, the AC50 in [5] is 14.9 µM (active); in assay [8], 79.9 µM (active).
As for `c1ccc2c(c1)c1cccc3ccc4cccc2c4c31`, the compound was called inactive in assay [1], in [2], in [3], in assay [4], in [5] and in assay [6]. Besides, the result in assay [7], in assay [8] and in assay [9] was inactive.
